The source made the active and inactive calls. The calls were made as follows: active = hit-call score of the fitted dose curve at least 0.9, where 1 is the maximum; inactive = score below 0.9.
What was measured:
Conditions in all cases: actives raise or lower the signal
[1] = CEETOX_H295R_OHPREG_noMTC: CeeTox H295R High-throughput Steroidogenesis Assay for OH-Pregnenolone (OHPREG), maximum tolerated concentration (MTC) filtered results only (AID 2283912)
Outline: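 Readout is HPLC-MS/MS quantification of 17alpha-hydroxypregnenolone released by forskolin-stimulated H295R cells over 48 h of chemical exposure, DMSO as baseline.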

[2] = CEETOX_H295R_OHPROG_noMTC: CeeTox H295R High-throughput Steroidogenesis Assay for OH-Progesterone (OHPROG), maximum tolerated concentration (MTC) filtered results only (AID 2283914)
Outline: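 Analysis uses all tested concentrations, without maximum-tolerated-concentration screening by MTT. H295R cells, forskolin-primed (10 uM, 48 h), receive chemical for 48 h; hormone in medium measured by HPLC-MS/MS, with bidirectional curve fitting against DMSO.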

[3] = CEETOX_H295R_ANDR_noMTC: CeeTox H295R High-throughput Steroidogenesis Assay for Androstenedione (ANDR), maximum tolerated concentration (MTC) filtered results only (AID 2283915)
Outline: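 Androstenedione secreted into medium was measured by LC-MS/MS after MTBE extraction. Human adrenal H295R cells received 10 uM forskolin for 48 h before 48 h chemical exposure (0.1% DMSO). Gain or loss fitted against DMSO, including concentrations above the MTT-derived MTC.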

[4] = CEETOX_H295R_PROG_noMTC: CeeTox H295R High-throughput Steroidogenesis Assay for Progesterone (PROG), maximum tolerated concentration (MTC) filtered results only (AID 2283920)
Outline: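 Progesterone synthesis in the human adrenal line H295R is measured by HPLC-MS/MS after 48 h chemical exposure following 48 h forskolin (10 uM) stimulation. Activity in either direction is fitted relative to DMSO.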

Measured: outcome

CCCCOC(=O)c1ccccc1C(=O)O
inactive: [1] | [2] | [3] | [4]

From PubChem BioAssay (EPA / NIEHS)
